In PMC4552634, “A New Set of Chemical Starting Points with Plasmodium falciparum Transmission-Blocking Potential for Antimalarial Drug Discovery” (PLoS ONE, 2015):
Read-outs that look alike come from different tables or passages of the source. Hit rate of the full screen: of about 13,000 compounds, about 3,200 (25%) showed an effect of 50% or more. Some of the results follow.

Test system: P. falciparum stage V gametocytes
Parameters: BacTiter-Glo ATP luminescence viability of purified stage V gametocytes in 384-well plates, per cent inhibition versus DMSO
Settings: 48 h, 5 µM, inhibitor

| SMILES | % Inhibition [%] | % Inhibition (% Inhibition) [%] |
| --- | --- | --- |
| O=C(Nc1ccc(-c2cccc(-c3nc4ccccc4[nH]3)c2)cc1)NC1CC1c1ccccc1 (centres unmarked) [TCMDC-133257] | -13.71 |  |
| CCCNCc1c(O)ccc2c(CNCCC)c(O)ccc12 [TCMDC-137593] | -47.95 |  |
| CN(C)C(=O)c1cc(CNCc2ccccc2)ccc1-c1cccc(CNCc2ccc(-c3ccccc3)cc2)c1 [TCMDC-139617] | 33.8 |  |
| CCn1cnc2c(N3CCCS3(=O)=O)cc(C(=O)N[C@@H](Cc3ccccc3)[C@H](O)CNC(C)(C)c3cccc(C(F)(F)F)c3)cc21 [TCMDC-135450] | 36.58 |  |
| COc1ccc2nc(C)cc(NN=Cc3ccccc3[N+](=O)[O-])c2c1 [TCMDC-142087] | 48.43 |  |
| CCN(CC)CCN(CCN(CC)CC)c1ccc(-c2nc3cc(Cl)c(Cl)cc3[nH]2)cc1 [TCMDC-139329] | 70.38 |  |
| COc1ccc2nccc([C@@H](O)CN3CCC(NC(=O)CCC(=O)c4cc(C(C)(C)C)ccc4OC)CC3)c2c1 [TCMDC-141108] | 21.12 |  |
| CS(=O)(=O)Nc1ccc2[nH]cc(C3CCN(CC4CCC(NC(=O)/C=C/c5ccccc5Cl)CC4)CC3)c2c1 (centres unmarked) [TCMDC-139887] | 39.39 |  |
| Cc1cc(Nc2ccccc2)nc(Nc2ccccc2C)n1 [TCMDC-123883] | 4.396 |  |
| NCCNc1ccnc2cc(Cl)ccc12 [TCMDC-125850] | 23.17 |  |
| COCCNCc1cccc(-c2ccc3c(Nc4ccc(Oc5ccccc5)cc4)ccnc3c2)c1 [TCMDC-138478] | 82.82 |  |
| CCn1c(Sc2ccc(C#N)c([N+](=O)[O-])c2)nnc1-c1ccc(OC)cc1 [TCMDC-135602] | 29.96 |  |
| COc1ccc(CNc2nc(Nc3cccc(C#N)c3)nc(Nc3cccc(C#N)c3)n2)cc1Cl [TCMDC-138547] | 52.56 |  |
| C[C@@H](Nc1nc(NCc2ccccc2)c2sccc2n1)c1ccccc1 [TCMDC-136500] | -1.002 |  |
| COc1ccc(-c2ccc(NC(=O)c3ccc(C#N)cc3)cc2)cc1CN1CCCC1 [TCMDC-132519] | 46.41 |  |
| Cc1sc(CNCCCNc2cc(=O)c3ccccc3[nH]2)c(I)c1C [TCMDC-140907] | -22.52 |  |
| Fc1ccc(Nc2ccnc3cc(-c4ccc(CNCCN5CCOCC5)o4)ccc23)c(Cl)c1 [TCMDC-138451] | 28.52 |  |
| CNCc1cccc2[nH]c(-c3ccc(Cc4cc(Cl)ccc4OCC(C)C)o3)nc12 [TCMDC-137044] | 60.59 |  |
| CCN(CCNC(=O)Nc1cc(C(F)(F)F)cc(C(F)(F)F)c1)c1cccc(C)c1 [TCMDC-140386] | -30.95 |  |
| CN1CCC[C@@H](Oc2cc3c(cc2Br)CCN3C(=O)Nc2ccc(-c3ccncc3)c(Cl)c2)C1 [TCMDC-139237] | -19.19 |  |
| COc1cccc2c(O)c(CNC3CCCCC3)ccc12 [TCMDC-137595] | 11.64 |  |
| CCNc1cc(C(=O)N[C@@H](Cc2ccccc2)[C@H](O)CNCCc2cccc3ccccc23)cc(N2CCCC2=O)c1 [TCMDC-134568] | -9.566 |  |

| SMILES | % Inhibition [%] | % Inhibition (% Inhibition) [%] |
| --- | --- | --- |
| CCn1c(-c2nc(-c3ccc4c(c3)OCO4)cnc2N)nc2cnccc21 [TCMDC-135178] | 6.285 |  |
| Oc1ccc2c(c1NCC1CCCCC1)CCCC2 [TCMDC-138157] | -18.15 |  |
| N#Cc1ccc2nc(-c3cc(-c4cccc(F)c4)cnc3N)[nH]c2c1 [TCMDC-133133] | -54.5 |  |
| NC1CCCN(Cc2ccc(-c3cccc(-c4nc5ccc(F)cc5[nH]4)c3)cc2)C1 (centres unmarked) [TCMDC-133840] | 68.96 |  |
| COc1ccc(-c2cnc3ccc(NC4CCC(O)CC4)nn23)cn1 (centres unmarked) [TCMDC-136694] | 36.86 |  |
| CO/N=C(\C)c1ccc2c(c1)CCN(CCC1CCC(NC(=O)c3cccc(-c4noc(C)n4)c3)CC1)CC2 (stereo not drawn) [TCMDC-139923] | 19.53 |  |
| Oc1[nH]c2ccccc2c1N=NC(=S)N1CCOCC1 [TCMDC-124263] | 29.38 |  |
| O=C1OC(c2ccccc2)(c2ccccc2)CN1C1CCN(Cc2ccc(O)c(Cl)c2)C1 (centres unmarked) [TCMDC-136070] | -44.93 |  |
| Cc1cccc(C(=O)NC(NC(=S)Nc2ccc([N+](=O)[O-])cc2)C(Cl)(Cl)Cl)c1 (centres unmarked) [TCMDC-124177] | 26.63 |  |
| CCCc1cc(N2CCC(N3CCCC3)CC2)nc(Nc2ccc(Cl)cc2)n1 [TCMDC-132386] | 18.02 |  |
| CCCCCN1CCCC1CNS(=O)(=O)c1ccc(C(=O)Nc2ccc(C(F)(F)F)cc2)cc1 (centres unmarked) [TCMDC-133682] | -15.48 |  |
| CCOc1ccc(C2CCN(CCCCNC(=O)c3ccc(NC(=O)c4ccc(Cl)cc4)cc3)CC2)c(Cl)c1 [TCMDC-138365] | 58.19 |  |
| CCc1c(CCNC/C=C/C=C/CNCCc2ccc(OC)c(OC)c2CC)ccc(OC)c1OC [TCMDC-132061] | 102.8 |  |
| Cc1cc(-c2cccc3c(C(=O)N4CCc5cc6nccc(N7CCCN(C)CC7)c6cc54)cccc23)cc(C)n1 [TCMDC-140244] | 100.8 |  |
| OCCC1CCN(Cc2ccc(-c3ccc(-c4nc5ccccc5[nH]4)cc3)cc2)CC1 [TCMDC-133905] | -1.76 |  |
| Cc1cc(N(C)CCCN2CCCCC2)nc(Nc2ccc(Cl)cc2)n1 [TCMDC-137485] | 86.59 |  |
| CS(=O)(=O)CCNCc1ccc(-c2ccc3ncnc(Nc4ccc(OCc5ccccc5)c(Cl)c4)c3c2)o1 [TCMDC-138467] | 19.81 |  |
| CCCCNCC(O)COc1ccccc1-c1ccc(N/N=C/c2cccc3ccccc23)nn1 (stereo not drawn) [TCMDC-139416] | 102.4 |  |
| CCC(CC)NCc1c(O)ccc2c(CNC(CC)CC)c(O)ccc12 [TCMDC-137581] | -56.22 |  |
| Fc1ccc2[nH]c(-c3cccc(-c4ccc(CN5CCC(CCN6CCCCC6)CC5)cc4)c3)nc2c1 [TCMDC-133940] | 104.4 |  |
| OCC1CCN(Cc2cccc(C#Cc3cc4ncnc(Nc5ccc(OCc6cccc(F)c6)c(Cl)c5)c4s3)n2)CC1 [TCMDC-138841] | 11.44 |  |
| COc1ccc(-c2ccc(NC(=O)c3cccc(C#N)c3)cc2)cc1CN(C)C [TCMDC-133333] | 10.09 |  |

| SMILES | % Inhibition [%] | % Inhibition (% Inhibition) [%] |
| --- | --- | --- |
| COc1cc(OC)nc(C(Sc2ccc(NC(=O)c3cccs3)cc2)c2ccccc2)n1 (centres unmarked) [TCMDC-124257] | 44.54 |  |
| COC(=O)c1cccc(CN(CCC(O)(C(F)(F)F)C(F)(F)F)C(=O)CC2CCCC2)c1 [TCMDC-133482] | 48.89 |  |
| COc1ccc(CCNCC(O)COc2nccc3c(S(=O)(=O)N4CCCNCC4)cccc23)cc1OC (centres unmarked) [TCMDC-132101] | 25.52 |  |
| CN1C(C)(C)CC(NC(=O)c2ccc(-c3nc4cc(Cl)c(Cl)cc4[nH]3)cc2)CC1(C)C [TCMDC-139250] | 28.21 |  |
| COc1ccc2nccc([C@@H](O)CN3CCC(NC(=O)c4ccc(Cl)c([N+](=O)[O-])c4)CC3)c2c1 [TCMDC-141037] | -23.07 |  |
| CC(C)c1ccc(Cn2cc(-c3ccncc3)c3cc(OCc4ccccc4)ccc32)cc1 [TCMDC-137225] | 2.514 |  |
| COc1ccc(NC2=C(c3ccccc3)C(=O)c3ccccc32)cn1 [TCMDC-125501] | 36.53 |  |
| Cc1cc(Nc2ccccc2)nc(Nc2ccccc2)n1 [TCMDC-124214] | 11.37 |  |
| COc1ccc(CNc2ncc(-c3ccsc3)c(-c3nccs3)n2)cc1OC [TCMDC-125369] | 23.78 |  |
| CN(CCON1C(N)=NC(N)=NC1(C)C)c1ccccc1 [TCMDC-131733] | 4.514 |  |
| Cc1ccc(Cn2cnc3cc(C(=O)Nc4ccc(-c5cccc(CN(C)C)c5)cc4)ccc3c2=O)o1 [TCMDC-132366] | 91.1 |  |
| CC1(C)N=C(N)N=C(N)N1O [TCMDC-131576] | -2.875 |  |
| Cc1cc(C(=O)OCC(=O)Nc2c(C)n(C)n(-c3ccccc3)c2=O)c(C)n1-c1ccc(F)cc1 [TCMDC-123794] | -8.44 |  |
| CCC1(c2ccccc2)N=C(N)N(CCCc2ccccc2)C1=O (stereo not drawn) [TCMDC-136547] | 23.07 |  |
| CC1(C)NC(N)=NC(=N)N1OCc1nc(N)nc(Nc2ccccc2)n1 [TCMDC-131613] | 27.92 |  |
| Cc1cc(Cl)c(S(=O)(=O)NC2CCCC2)cc1OCC(=O)NC1CCCCC1 [TCMDC-124353] | 26.39 |  |
| CCN(CC)c1ccc(C(=O)Cn2ccc(=N)cc2)cc1 [TCMDC-139029] | -2.203 |  |
| COc1ccc2ncc(F)c(C(O)CN3CCC(NCc4ccc5c(n4)NC(=O)CO5)CC3)c2c1 (centres unmarked) [TCMDC-135531] |  | 14.63 |
| c1ccc(-c2ccc(-c3csc(Nc4ccncc4)n3)cc2)cc1 [TCMDC-139026] | 62.72 |  |
| O=C(Nc1cccc(CN2CCCN(Cc3ncc[nH]3)CC2)c1)c1cc2ccccc2s1 [TCMDC-141877] | 80.03 |  |
| COc1ccc2ncc(F)c(CCN3CC(O)C(CNCc4nc5c(cc4Cl)OCC(=O)N5)C3)c2n1 (centres unmarked) [TCMDC-136076] |  | 36.95 |
